Hits are enriched below; roughly 8.5% of the tested compounds scored in any of these assays.
KDM4E inh: JMJD2E (human) inhibition | AID 2147 | 230,000 tested, 1.6% active | JMJD2E catalytic domain, FDH-coupled NADH fluorescence (FDH is formaldehyde dehydrogenase) | Potency, µM (highest dose often 57.1 µM), most hits filed as inhibitors | B2RXH2; active = well fitted inhibition curve with a large enough effect, not every such curve was filed as active; inconclusive = small, poorly fitted or top-dose-only effect, or another doubt; inactive = no such curve, though single readings can be large or run the other way; also: nearly all actives have a fitted effect of over 50% in size
Target sequence (B2RXH2 1-337 limits assumed): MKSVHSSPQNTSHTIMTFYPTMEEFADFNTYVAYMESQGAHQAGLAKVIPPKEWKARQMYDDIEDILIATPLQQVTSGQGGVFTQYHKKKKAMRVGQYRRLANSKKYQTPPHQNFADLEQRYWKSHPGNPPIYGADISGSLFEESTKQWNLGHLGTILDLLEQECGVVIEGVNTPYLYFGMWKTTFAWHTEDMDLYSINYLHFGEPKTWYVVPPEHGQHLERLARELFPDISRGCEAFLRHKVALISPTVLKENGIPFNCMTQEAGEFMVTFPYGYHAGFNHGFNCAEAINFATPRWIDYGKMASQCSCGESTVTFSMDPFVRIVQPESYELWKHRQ
FBPA coupling cs: inhibits coupling enzyme system, counter-screen for aldolase hits. 290,000 tested, 0.67% active. activity change, negative = inhibition, % at 58.2 µM, hits read low. coupling enzyme system counterscreen, AmpLite Red fluorescence. AID 2472; in the data active = activity change below about -30%
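Fluorescence at 525 nm excitation and 598 nm emission measured inhibition of the coupled detection system without aldolase. Compounds (at 57.5 uM final) were preincubated 10 min at room temperature with coupling enzyme reagent before a 20 min substrate/AmpLite Red step.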
NPSR antagonist: blocks cAMP signaling of the human neuropeptide S receptor; Q6W5P4; CHO-NPSR cells, cAMP TR-FRET, antagonist mode; Potency, µM (doses to about 38.3 µM), actives largely listed as inhibitors; 220,000 tested, 1% active; active = well fitted curve in the direction sought with a large enough effect; inconclusive = small, poorly fitted or top-dose-only effect, or another doubt; inactive = no such curve, though single readings can be large; an effect the other way counts as inactive or inconclusive; also: nearly all actives have a fitted effect of over 50% in size
RGS12 GoLoco inh: inhibitors of human Gai1-RGS12 GoLoco interaction (red fluorophore); 230,000 tested, 0.44% active; Gai1:RGS12 GoLoco peptide FP, rhodamine, 10 min; Potency, µM (series often up to 61.6 µM), usual class: inhibitors; AID 880; active = well fitted inhibition curve with a large enough effect, not every such curve was filed as active; inactive = no such curve, though single readings can be large or run the other way; also: nearly all actives have a fitted effect of over 30% in size
ALDH1A1 inh: ALDH1A1 (human) enzyme inhibition | 220,000 tested, 7.3% active | AID 1030 | Potency, µM (titrated, usually from 75.3 µM), hits mostly inhibitors | P00352 | Purified ALDH1A1, NADH fluorescence, propionaldehyde substrate; active = well fitted inhibition curve with a large enough effect, not every such curve was filed as active; inconclusive = small, poorly fitted or top-dose-only effect, or another doubt; inactive = no such curve, though single readings can be large or run the other way
Sfp PPTase inh: blocks B. subtilis Sfp PPTase activity | Q9F4F7 | Biochemical Sfp PPTase activity, qHTS | Potency, µM, actives largely listed as inhibitors | 310,000 tested, 3.5% active | AID 1490; active = well fitted curve in the direction sought with a large enough effect; inconclusive = small, poorly fitted or top-dose-only effect, or another doubt; inactive = no such curve, though single readings can be large; an effect the other way counts as inactive or inconclusive;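 also: the enzyme is Sfp with the accession as filed and its product quenches rhodamine fluorescence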
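Buffer: 50 mM Hepes-Na pH 7.6, 10 mM MgCl2, 0.01% Nonidet P-40, 0.01% BSA. Enzyme 15 nM, pre-exposed to compound 15 min; substrates then added and fluorescence change tracked over 30 min.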
CASP1 redox cat: caspase-1 inhibition with catalase present; Potency, µM (doses to about 57.5 µM), most hits filed as inhibitors; 30 tested, under 10 active; caspase-1 Ac-WEHD-AFC fluorescence rate, catalase buffer; AID 888; shares compounds with FBPA coupling cs
Casp1 confirm: blocks human caspase-1 activity in concentration-response. shares compounds with FBPA coupling cs. purified caspase-1, fluorogenic substrate cleavage. Potency, µM (doses to about 57.5 µM), hits mostly inhibitors. 60 tested, 20% active
Casp7 confirm: blocks human caspase-7 activity in concentration-response; AID 897; Potency, µM (doses to about 57.5 µM), usual class: inhibitors; recombinant caspase-7, fluorogenic substrate cleavage; shares compounds with FBPA coupling cs; 60 tested, under 10 active; active = well fitted inhibition curve with a large enough effect in the main read-out, with a control signal flat, not every such curve was filed as active; inconclusive = small, poorly fitted or top-dose-only effect, or a change in a side signal; inactive = no such curve, though single readings can be large or run the other way
CASP7 redox cys: counter-screen for redox active caspase-7 inhibitors: cysteine buffer | shares compounds with FBPA coupling cs | caspase-7 enzyme with cysteine, fluorogenic substrate, redox counterscreen | Potency, µM (top dose mostly 57.5 µM), actives largely listed as inhibitors | 60 tested, under 10 active | AID 908
Casp7 catalase: counter-screen for redox active caspase-7 inhibitors: catalase buffer | shares compounds with FBPA coupling cs | Caspase-7 Ac-DEVD-AFC fluorescence rate, catalase buffer | Potency, µM (doses to about 57.5 µM), most hits filed as inhibitors | 30 tested, under 10 active
Casp1 cysteine: inhibits caspase-1 in cysteine buffer, redox counter-screen. shares compounds with FBPA coupling cs. recombinant caspase-1, fluorogenic substrate, cysteine buffer. Potency, µM (titrated, usually from 57.5 µM), actives largely listed as inhibitors. 60 tested, under 10 active. AID 929
Hits are given with their value; n = inactive; u = inconclusive; x = no result shown; ! = repeats disagree; [ ] = remark or other dose. Unless noted, calls follow the shape of the dose curve; as a rule, active = well fitted inhibition curve with a large enough effect in the main read-out, with a control signal flat; inconclusive = small, poorly fitted or top-dose-only effect, or a change in a side signal; inactive = no such curve, though single readings can be large or run the other way.

SMILES | KDM4E inh | FBPA coupling cs | NPSR antagonist | RGS12 GoLoco inh | ALDH1A1 inh | Sfp PPTase inh | Casp1 confirm | Casp7 confirm | CASP7 redox cys | Casp1 cysteine | others
COc1ccc2c(c1O)C(=O)c1ccccc1C2=O | n | n | n | n | n | n | x | x | x | x
CC(=O)n1nc(-c2ccco2)nc1SCc1ccccc1 | n | n | n | n | n | n | n | n | n | n
O=[N+]([O-])c1ccccc1Nc1c2ccccc2nc2ccccc12 | n | n | n | n | n | n | x | x | x | x
Cc1cccc(Nc2nc(CC(=O)O)cs2)c1 | n | n | n | n | n | u | x | x | x | x
Nc1ccc(O)c(C(=O)O)c1 | u | -45.7 | x | n | u | 44.7µM | n | n | n | n
COc1cc2c(C=O)c3c4c(cc(OC)c(OC)c4c2cc1OC)CCN3C | u | -33.5 | x | n | u | n | 12.6µM | u | n | u
COc1ccccc1C(=O)Nc1cccc2c1CCCC2 | x | n | x | x | x | n | x | x | x | x
Cc1ccc(CNc2ccc(O)cc2)cc1 | 11.2µM | -46.0 | n | 17.8µM | 10µM | u | n | n | n | n
COc1ccc(N2CCN(C(=O)CCC(=O)N3CC(C)Oc4ccc(C)cc43)CC2)cc1 (configuration not stated) | x | n | x | x | x | n | x | x | x | x
Cc1ccc(S(=O)(=O)N2CC3CCCC2C3)cc1 (configuration not stated) | n | n | n | n | n | n | x | x | x | x
CC(=O)[C@@H]1[C@@H]2C(=O)N(c3ccc(F)c(Cl)c3)C(=O)[C@@H]2C2c3ccccc3C=CN21 (some centres not stated) | u | n | n | n | 25.1µM | n | n | n | n | u | CASP1 redox cat=u;Casp7 catalase=n
CN(C1CCCCC1)S(=O)(=O)c1cccc2nsnc12 | x | n | x | x | x | n | x | x | x | x
O=C1C(Cl)=C(NCCN2CCOCC2)C(=O)c2ncccc21 | n | n | x | n | n | n | 2.51µM | u | n | n
O=C1C(SCCO)=C(SCCO)C(=O)c2ccccc21 | u | -55.6 | 12.6µM | 3.55µM! | 17.8µM | 0.282µM! | n | n | n | n
COc1ccc(CN2CCN(Cc3cccc(F)c3)CC2)cc1OC | x | n | x | x | x | u | x | x | x | x
O=C(O)c1cc(O)c2c(c1)C(=O)c1cccc(O)c1C2=O | 28.2µM | n | n | n | u | 56.2µM! | u | n | n | u | CASP1 redox cat=u;Casp7 catalase=n
Nc1ccc(N)c(Cl)c1 | x | x | x | n | 22.4µM | x | n | n | n | n
S=c1[nH]c(-c2ccccc2)cn1/N=C/c1ccccc1Br | n | n | n | n | n | n | x | x | x | x

Source: PubChem BioAssay (National Center for Advancing Translational Sciences (NCATS))
